Drawing on PubChem BioAssay, this text covers composite z-score and z-score for 17 molecules.

Each structure is given as a SMILES string.

For experiment [1], the system named is Human papillomavirus type 1a protein E7 (residues 44-93). Kind of experiment: HPV1a E7 fragment binders on microarrays, primary screen, biochemical, small-molecule microarray, residues 44-93, 635 nm fluorescence (AID 1108).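 Also: E7 fragment applied at 1 µg/mL in TBST for 1 h at 4 C; score combines spot fluorescence with its signal to noise ratio.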 The note with it: small-molecule microarray binding, fluorescence 635 nm; higher = more signal.
Experiment [2] can be described thus: modulators of HCV replicon luciferase signal, primary screen, HCV replication inhibitor project, Huh7 cells, luciferase reporter (AID 1109).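 Also: huh7 hepatoma cells harbouring a luciferase neomycin HCV replicon reporter; luciferase luminescence as measure of HCV replicon replication; test concentration not given here.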 The note with it: 48 h, higher = more signal. (In antiviral work, replicon cells carry a viral genome segment that copies itself.)
The target in experiment [3] is Left-right determination factor 2 (Homo sapiens) (UniProt O00292). Kind of experiment: LEFTY2 binders on small-molecule microarrays, primary screen, biochemical, small-molecule microarray, 635 nm fluorescence scan (AID 1110). The note with it: LEFTY2 binding, higher = more signal.
Experiment [4] concerns the target Calmodulin-1 (Homo sapiens) (UniProt P0DP23). The experiment can be described thus: CALM1 binders on microarrays, EGTA buffer, profiling panel, biochemical, small-molecule microarray, Cy5-labelled CALM1 (AID 1111).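 Also: labelled calmodulin applied in Tris saline Tween buffer holding calcium plus EGTA and DTT.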 The note with it: Cy5-CALM1 binding fluorescence, higher = more signal.
For experiment [5] the target is unchanged. The experiment can be described thus: calcium-bound CALM1 binders on microarrays, profiling panel, artefact control for SMM control-protein annotation, biochemical, small-molecule microarray, Cy5-labelled CALM1, plus calcium (AID 1112).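 Also: score merges spot fluorescence with signal to noise from triplicate slides.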 The note with it: Cy5-CALM1 binding fluorescence, higher = more signal.
Experiment [6] can be described thus: small-molecule microarray binders of probe aWnt5a, primary screen, biochemical, biotinylated probe, 635/667 nm fluorescence (AID 1113).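 Also: score merges 667 nm fluorescence intensity with signal-to-noise per printed feature.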 The note with it: higher = more signal.
A short description of experiment [7]: small-molecule microarray binders of probe aShh, primary screen, biochemical, biotinylated probe, 635/667 nm fluorescence (AID 1114).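 Also: probe is biotin-labelled aShh protein from a stem cell growth factor screen; measures binding of labelled protein to compounds printed on the slide; score merges feature fluorescence at 667 nm with signal-to-noise.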 The note with it: higher = more signal.
The nature of experiment [8]: small-molecule microarray binders of probe aNog, primary screen, biochemical, biotinylated probe, 635/667 nm fluorescence (AID 1115).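 Also: probe is biotinylated aNog protein used at 0.15 µg/mL for 1 h at 4 C; z-score combines 667 nm fluorescence of each spot with its signal to noise.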 The note with it: higher = more signal.
Experiment [9] has as its target Torsin-1A-interacting protein 1 (Homo sapiens) (UniProt Q5JTV8). The experiment can be described thus: LAP1 binders from COS7 cell lysate, primary screen, small-molecule microarray, 635/667 nm fluorescence (AID 1116). The note with it: COS7-hLAP1 lysate binding, 635 nm fluorescence, higher = more signal.
Experiment [10] has as its target Alpha-bungarotoxin (Bungarus multicinctus) (UniProt P60615). The experiment can be described thus: alpha-bungarotoxin binders on microarray, profiling panel, artefact control for SMM control protein annotation, biochemical, small-molecule microarray, Alexa647 label, 635/667 nm fluorescence (AID 1117). The note with it: alpha-BTX-A647 binding fluorescence, higher = more signal.

Sequence of Alpha-bungarotoxin (Bungarus multicinctus) (P60615 whole entry, looked up): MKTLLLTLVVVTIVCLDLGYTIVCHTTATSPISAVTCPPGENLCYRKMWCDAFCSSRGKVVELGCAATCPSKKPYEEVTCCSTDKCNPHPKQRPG
Sequence of Torsin-1A-interacting protein 1 (Homo sapiens) (Q5JTV8 whole entry, looked up): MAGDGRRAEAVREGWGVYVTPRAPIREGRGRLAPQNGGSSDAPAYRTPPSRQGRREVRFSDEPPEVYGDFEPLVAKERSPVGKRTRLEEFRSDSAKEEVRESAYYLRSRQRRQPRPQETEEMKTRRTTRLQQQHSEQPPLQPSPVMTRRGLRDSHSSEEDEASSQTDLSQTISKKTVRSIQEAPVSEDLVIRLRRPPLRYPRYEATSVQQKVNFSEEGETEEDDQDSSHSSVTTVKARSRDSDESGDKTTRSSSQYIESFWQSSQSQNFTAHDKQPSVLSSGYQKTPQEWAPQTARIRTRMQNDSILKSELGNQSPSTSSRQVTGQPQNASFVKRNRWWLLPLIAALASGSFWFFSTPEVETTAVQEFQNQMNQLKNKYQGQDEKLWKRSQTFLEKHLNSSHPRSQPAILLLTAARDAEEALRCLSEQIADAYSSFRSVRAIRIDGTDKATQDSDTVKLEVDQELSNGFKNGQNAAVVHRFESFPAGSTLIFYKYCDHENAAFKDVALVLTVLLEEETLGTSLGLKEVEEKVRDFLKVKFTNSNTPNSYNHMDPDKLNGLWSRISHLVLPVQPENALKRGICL
Sequence of Left-right determination factor 2 (Homo sapiens) (O00292 whole entry, looked up): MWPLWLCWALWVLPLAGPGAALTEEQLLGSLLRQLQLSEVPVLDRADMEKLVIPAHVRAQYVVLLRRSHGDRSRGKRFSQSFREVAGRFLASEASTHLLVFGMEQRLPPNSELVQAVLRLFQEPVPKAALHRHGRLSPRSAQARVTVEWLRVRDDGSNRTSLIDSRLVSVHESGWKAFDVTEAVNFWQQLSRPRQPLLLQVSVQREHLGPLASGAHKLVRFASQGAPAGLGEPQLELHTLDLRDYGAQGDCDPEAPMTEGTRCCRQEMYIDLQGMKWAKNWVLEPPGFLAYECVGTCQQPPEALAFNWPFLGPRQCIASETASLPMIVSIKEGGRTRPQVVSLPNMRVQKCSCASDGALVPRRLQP

For `O=C1C[C@@H](O)[C@@H](O)[C@@H]2[C@@H]3C(=O)N(C4CCCCC4)C(=O)[C@@H]3CC[C@H]12`, the composite z-score in [1] was 0.717; in [3], 0.456; in experiment [4], -0.0292; in [5] it was -0.57; in experiment [6] it was -0.114; in experiment [7], -0.309. Besides, the composite z-score is 0.0051 in experiment [8], 0.473 in [9] and -0.0214 in [10]. For the same molecule, in experiment [2], the z-score was -0.0951.
For the molecule `COC(=O)c1c(CC[C@@H](CO)NC(=O)N[C@H](Cc2ccccc2)Cn2cc(-c3ccccc3N)nn2)oc(C(C)=O)c1C(=O)OC`, the composite z-score in [1] was 0.734; in [3] it was -0.104; in experiment [4], -0.0936; in experiment [5], -0.656; in experiment [6], -0.001; in [7], 0.0326. Moreover, the composite z-score in [8] came to 1.12; in experiment [9] it was 1.54; in [10], 0.57. The z-score in experiment [2] is -1.35.
In the case of `CN1C(=O)C2C(C1=O)C1C=C(CCCO)C2C(c2ccc(CN3CCCC3)cc2)N1C` (stereo not given), the composite z-score was -0.0161 in experiment [1]; 0.175 in [3]; -0.573 in [4]; -0.0923 in experiment [5]; -0.148 in experiment [6]; -0.273 in experiment [7]. For the same molecule, the composite z-score in [8] came out at 0.171; in [9], 0.0993; in experiment [10] it was 0.0035. For the same molecule, the z-score in experiment [2] was -0.259.
Regarding `CC(C)OC(=O)C=C1C[C@@H](c2ccc(C#N)cc2)O[C@@H](c2ccc(C#N)cc2)O1`, the composite z-score was found to be 1.45 in experiment [1]; 0.701 in experiment [3]; 0.857 in experiment [4]; 0.621 in experiment [5]; 0.178 in experiment [6]; 0.0875 in experiment [7]. The composite z-score in experiment [8] came out at 0.229; in [9] it was 1.22; in experiment [10] it was 1.09. In experiment [2], the z-score was -2.19.
As for `C=C(/C(=C/C[C@@H](OC(=O)c1ccncc1)c1ccc(OCCO)cc1)c1cnc2ccccc2c1)C(C)C`, the composite z-score in experiment [1] was 0.901; in experiment [3], 0.466; in experiment [4], 0.193; in experiment [5] it was -0.583; in experiment [6], -0.272; in experiment [7], -0.0234. Also, the composite z-score in [8] was -0.302; in experiment [9], 2.75; in experiment [10], 1.26. For the same molecule, in [2], the z-score is -3.18.
As for `CCOC(=O)[C@H](Cc1ccccc1)NC(=O)CCC1CC(OC(=O)NCc2ccc3c(c2)OCO3)CC2(CCCC(COC(=O)NCc3ccccc3)O2)O1` (stereo not given in full), the composite z-score in experiment [1] was 1.33; in [3] it was 0.619; in experiment [4], 0.351; in experiment [5] it was -0.298; in [6], -0.128; in experiment [7], -0.0793. Also, the values for the composite z-score in [8], in experiment [9] and in [10] were 0.041, 0.183 and 0.463, respectively. Further, the z-score in experiment [2] was -1.08.
As for `COc1ccc([Si](C)(C)[C@H]2[C@H](CC(=O)N3CCC[C@H]3CO)O[C@@]3(C(=O)N(Cc4cccc(N5C(=O)COc6ccccc65)c4)c4ccccc43)[C@@H]2C)cc1`, the composite z-score is 1.08 in [1]; 0.805 in experiment [3]; 1.36 in experiment [4]; 0.487 in experiment [5]; 0.0556 in [6]; -0.17 in experiment [7]. The composite z-score in [8] is 0.274; in [9] it was 1.16; in experiment [10], -0.654. Also, the z-score in [2] was -2.51.
Take `O=C1[C@H]2[C@H]3[C@H](O)[C@H](O)CC(=NOC[C@@H](O)COCc4ccco4)[C@H]3CC[C@H]2C(=O)N1Cc1ccc2c(c1)OCO2`: the composite z-score is -0.532 in [1]; 1.37 in experiment [3]; -1.37 in [4]; -2.03 in experiment [5]; -0.119 in experiment [6]; -0.349 in experiment [7]. Further, the composite z-score in [8] is -0.278; in experiment [9], 0.13; in experiment [10] it was -0.147. Further, the z-score in experiment [2] is -0.385.
As to `CC(C)(C)OC(=O)CC[C@]1(C(N)=O)COC(c2ccc(OCCCO)cc2)=N1`, the composite z-score was 0.0119 in [1]; -0.471 in experiment [3]; 2.68 in experiment [4]; 1.42 in [5]; 0.131 in experiment [6]; 0.591 in experiment [7]. Further, the composite z-score in experiment [8] stood at 1.7; in experiment [9], 2.08; in experiment [10], 1.64. Also, in experiment [2], the z-score was -0.518.
On to `COC(=O)[C@H](C)NC(=O)CCC1CC(OC(=O)NCc2ccc3c(c2)OCO3)CC2(CCCC(COC(=O)NCCOc3ccccc3)O2)O1` (stereo not given in full), for which the composite z-score in experiment [1] was 0.966; in experiment [3], 0.581; in experiment [4], -0.0874; in experiment [5], -0.604; in [6], -0.129; in experiment [7] it was -0.138. Besides, the composite z-score in [8] is -0.283; in experiment [9], 0.267; in [10], 0.83. Moreover, the z-score in experiment [2] was -0.424.
As for `CCOC(=O)CCN1C(=O)[C@H]2[C@H]3[C@H](O)C=CC(=O)[C@@H]3CC[C@H]2C1=O`, the composite z-score in experiment [1] was -0.219; in [3] it was 0.61; in experiment [4], -0.0738; in [5], -0.583; in experiment [6], -0.202; in experiment [7], -0.262. The figures for the composite z-score in experiment [8], in experiment [9] and in [10] were -0.147, 0.174 and 0.335, respectively. Also, the z-score in [2] was 0.158.
In the case of `CCCCCN1CC=CC23O[C@@H]4C=CCOC(=O)[C@@H]4[C@H]2C(=O)N(C(CO)C(C)C)[C@@H]3C1=O` (stereo not given in full), the composite z-score in experiment [1] is -0.516; in experiment [3], -0.518; in [4], -0.385; in experiment [5], -1.07; in experiment [6], -0.176; in experiment [7], -0.276. The composite z-score is -0.254 in [8], -0.0843 in experiment [9] and -0.257 in experiment [10]. In experiment [2], this molecule returned a z-score of 0.245.
Take `CC(=O)C[C@H](O)[C@@H](NC(=O)OC(C)(C)C)C(C)C`: the composite z-score in experiment [1] is -2.43; in experiment [3] it was -0.319; in experiment [4] it was -0.292; in [5] it was -0.327; in experiment [6], -0.203; in experiment [7], 0.0121. The values for the composite z-score in experiment [8], in experiment [9] and in experiment [10] were -0.0926, -0.547 and 0.0557, respectively. Moreover, in experiment [2], the z-score was found to be 0.479.
As for `O=C1[C@H]2[C@H]3[C@H](O)[C@H](O)CC(=NO[C@@H]4O[C@H](CO)[C@@H](O)[C@H](O)[C@H]4O)[C@H]3CC[C@H]2C(=O)N1C1CCCCC1`, the composite z-score in experiment [1] was 1.3; in [3], 0.271; in [4], -0.0656; in experiment [5] it was -0.0964; in [6], -0.0721; in experiment [7] it was 0.0062. Besides, the composite z-score in experiment [8] was determined as 0.604; in experiment [9], 0.129; in experiment [10], 0.0855. The same molecule returned a z-score in experiment [2] of 0.524.
Consider `CCOC(=O)CCN1C(=O)[C@H]2[C@H]3[C@H](O)[C@H](O)CC(=O)[C@H]3CC[C@H]2C1=O`, for which the composite z-score was 0.182 in experiment [1]; 0.412 in [3]; 0.0492 in experiment [4]; -0.375 in [5]; -0.201 in experiment [6]; -0.229 in experiment [7]. Further, the results for the composite z-score in experiment [8], in experiment [9] and in experiment [10] were -0.201, 0.619 and 0.0323, respectively. For the same molecule, the z-score in experiment [2] was -1.07.
Turning to `CCOC(=O)[C@H](CC(C)C)NC(=O)CCC1CC(OC(=O)NCc2cccc3ccccc23)CC2(CCCC(COC(=O)NCCN3CCOCC3)O2)O1` (stereo not given in full), the composite z-score was 1.26 in [1]; 0.444 in experiment [3]; 0.144 in [4]; -0.854 in experiment [5]; -0.176 in experiment [6]; -0.0605 in [7]. In addition, the composite z-score is -0.261 in experiment [8], 0.217 in experiment [9] and 0.548 in experiment [10]. The z-score in experiment [2] is -0.814.
Turning to `C=CCC(OC(C)=O)[C@@H]1[C@@H](N(Cc2cc3ccccc3o2)C(=O)Cc2ccc(F)cc2)c2cc(OCCCO)ccc2N1C(=O)Cc1ccc(OC)cc1` (stereo not given in full), the composite z-score in experiment [1] is -1.07; in [3], -0.0691; in experiment [4], -0.481; in [5], -0.435; in experiment [6], -0.236; in [7] it was 0.14. Moreover, the composite z-score in experiment [8] was 0.0234; in experiment [9] it was 0.158; in experiment [10], 0.286. Further, the z-score in experiment [2] is -1.14.
